Measured values reported in PubChem BioAssay (Tox21).
Records with an inconclusive call do not appear. Values without a mark were called inactive. Calls of active or inactive are those of the source. The call rests on the fitted dose curve; in most records, active means well fitted cell-killing curve with a large enough effect in the repeat runs; inconclusive means weak or mixed curves, or effect the other way; inactive means flat fitted curve, though single readings scatter.

Assay: qHTS RealTime-Glo MT Cell Viability Assay in HEK293 cells - 24 hour (AID 1224886); further: nearly all actives have a fitted effect of over 50% in size; on activity change, negative = cytotoxicity: top concentration of the series differs between compounds
Conditions: RealTime-Glo luminescence; series mostly up to 76.8 µM; activity change, negative = cytotoxicity: at the top concentration
Summary of the method: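 HEK293 cells seeded with NanoLuc/prosubstrate reagent, rested 5 h at 37 C, then dosed and kept at 37 C up to 40 h. Nonlytic real-time luminescence from viable cells read at 0, 8, 16, 24, 32 and 40 h.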
On the % scale 0 is the no-effect control and ±100 the full control effect; potency means the concentration at half of the fitted maximal effect.

| SMILES | activity change, negative = cytotoxicity | Potency |
| --- | --- | --- |
| COc1cc2c(cc1OC)-c1cc(=Nc3c(C)cc(C)cc3C)n(C)c(=O)n1CC2 | -31.8% [at 35.3 µM] |  |
| Cc1ccccc1N1C(=O)c2cc(S(N)(=O)=O)c(Cl)cc2NC1C (stereo not drawn) | -7.82% [at 35.3 µM] |  |
| C=CC(=C)CCCC(C)(C)OC(C)=O | -5.54% |  |
| NC(=O)N(O)[C@@H]1COc2cc(OCc3ccccc3)ccc21 | -25% |  |
| O=C(OCCOCCO)c1ccccc1Nc1cccc(C(F)(F)F)c1 | -29.5% [at 35.3 µM] |  |
| CN1CCN(c2c(F)cc3c(=O)c(C(=O)O)cn4c3c2OCN4C)CC1 | 0.438% [at 15.8 µM] |  |
| OCC1CC=CCC1 (stereo not drawn) | 0.261% |  |
| CC(C)CCCCCOC(=O)CCCCC(=O)OCCCCCC(C)C | 1.44% |  |
| CO[C@H]1C=CO[C@@]2(C)Oc3c(C)c(O)c4c(O)c(c5c(c4c3C2=O)=NC2(CCN(CC(C)C)CC2)N=5)NC(=O)/C(C)=C\C=C/[C@H](C)[C@H](O)[C@@H](C)[C@@H](O)[C@@H](C)[C@H](OC(C)=O)[C@@H]1C |  | 38.1 µM (active) |
| CN1Cc2cc(C(=O)N3CCC(C4CCNCC4)CC3)ccc2N[C@@H](CC(=O)O)C1=O | 3.87% [at 35.3 µM] |  |
| COC(=O)c1cc(Cl)ccc1NS(=O)(=O)C(F)(F)F | 1.63% [at 35.3 µM] |  |
| CCOCCn1c(C2CCN(CCc3ccc(C(C)(C)C(=O)O)cc3)CC2)nc2ccccc21 | 3.16% [at 35.3 µM] |  |
| CCc1c2c(nc3ccc(OC(=O)N4CCC(N5CCCCC5)CC4)cc13)-c1cc3c(c(=O)n1C2)COC(=O)[C@]3(O)CC |  | 2.68 µM (active) |
